Assay [1] is described as follows: ATG_TCF_b_cat_CIS: Attagene CIS-FACTORIAL HepG2 Assay for human T-Cell-Factor with beta-catenin (TCF/b-cat) (AID 2282965). The note with it: HepG2 TCF/beta-catenin cis-reporter transcription, actives raise or lower the signal. The essentials:
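Endogenous transcription factor activity is captured through cis-promoter reporter constructs transiently introduced into human HepG2 liver cells. Induced reporter mRNA is measured after 24 h and fitted bidirectionally relative to DMSO.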

Assay [2] in a line: ATG_TAL_CIS: Attagene CIS-FACTORIAL HepG2 Assay for human TAL Basal Promoter (AID 2282966).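 Note: background control endpoint measuring basal TAL promoter reporter mRNA not a specific factor.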 The note with it: HepG2 Attagene cis-factorial TAL promoter reporter; actives raise or lower the signal. The essentials:
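Steps: transfect HepG2 with multiple reporter transcription units; dose 24 h; isolate RNA, reverse-transcribe, PCR-amplify, label with 6-FAM, digest with HpaI; resolve by capillary electrophoresis. Bidirectional fitting against DMSO baseline.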

Assay [3] is described as follows: ATG_VDRE_CIS: Attagene CIS-FACTORIAL HepG2 Assay for human Vitamin D Receptor Element (VDRE) (AID 2282968). Particulars: HepG2 VDRE cis-reporter transcription, actives raise or lower the signal. The essentials:
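In transiently transfected HepG2 liver cells, gain or loss of reporter mRNA after 24 h exposure is scored relative to DMSO, using fluorescence detection by capillary electrophoresis of RT-PCR products.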

The target of assay [4] is Estrogen receptor (Homo sapiens) (UniProt P03372). The assay can be described thus: ATG_ERa_TRANS: Attagene TRANS-FACTORIAL HepG2 Assay for human Estrogen Receptor alpha (ERa) (AID 2282970; active = hit-call score of the fitted dose curve at least 0.9, where 1 is the maximum). The note with it: HepG2 Attagene TRANS ERa GAL4 reporter, mRNA. The essentials:
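Multiplexed cell-based reporter format in HepG2: chimeric ERa-Gal4 protein drives GAL4-UAS reporter transcription. Fluorescent reporter mRNA quantified by capillary electrophoresis 24 hours after dosing; endpoint fitted as signal gain against DMSO.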

Assay [5] deals with X-box-binding protein 1 (Homo sapiens) (UniProt P17861). The assay can be described thus: ATG_Xbp1_CIS: Attagene CIS-FACTORIAL HepG2 Assay for human X-box Binding Protein 1 (XBP1) (AID 2282972). The note with it: HepG2 XBP1 cis-element reporter, Attagene multiplex; actives raise or lower the signal. The essentials: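 HepG2 cells transiently transfected with cis-regulated multiple reporter transcription units; endogenous transcription factor activity measured 24 hours after chemical dosing. Reporter mRNA quantified by RT-PCR, 6-FAM primer extension, HpaI digestion and capillary electrophoresis; bidirectional fitting versus DMSO.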

Assay [6] is described as follows: ATG_M_19_TRANS: Attagene TRANS-FACTORIAL HepG2 Assay for M19 Transcription Factor (Internal Marker) (AID 2282974; active = hit-call score of the fitted dose curve at least 0.9, where 1 is the maximum). Particulars: HepG2 Attagene TRANS-FACTORIAL M19 internal marker reporter. The essentials:
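Measured here: internal-marker reporter transcript from HepG2 cells transfected with MRTUs, harvested at 24 h. cDNA PCR products were 6-FAM labelled by primer extension, cut with HpaI for 2 h at 37 C, and resolved by CE.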

Assay [7] deals with Estrogen-related receptor gamma (Homo sapiens) (UniProt P62508). The assay can be described thus: ATG_ERRg_TRANS: Attagene TRANS-FACTORIAL HepG2 Assay for human Estrogen-Related Receptor gamma (ERRg) (AID 2282977; active = hit-call score of the fitted dose curve at least 0.9, where 1 is the maximum;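 note: hits increase reporter signal over DMSO so potencies reflect activators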). The note with it: HepG2 Attagene TRANS reporter, ERRg transactivation. The essentials:
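HepG2 cells transiently transfected with multiplexed GAL4-UAS reporter units and chimeric NR-Gal4 constructs were exposed to test chemicals for 24 h. Reporter mRNA was measured by RT-PCR, 6-FAM primer extension, HpaI digestion and capillary electrophoresis; gain-of-signal versus DMSO.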

For assay [8], the target named is Bile acid receptor (Homo sapiens) (UniProt Q96RI1). Put plainly: ATG_FXR_TRANS: Attagene TRANS-FACTORIAL HepG2 Assay for Farnesoid X Receptor (FXR) (AID 2282979; active = hit-call score of the fitted dose curve at least 0.9, where 1 is the maximum;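 note: hits raise reporter mRNA above DMSO so AC50 marks FXR activation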). The note with it: HepG2 Attagene TRANS FXR-GAL4 reporter transcription. The gist of the method: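 After 24 h chemical treatment of transfected HepG2 cells, GAL4-UAS reporter transcripts driven by an exogenous FXR-GAL4 fusion were measured by RT-PCR and capillary electrophoresis. Increases over DMSO were fitted.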

For assay [9], the target named is Oxysterols receptor LXR-beta (Homo sapiens) (UniProt P55055). The assay can be described thus: ATG_LXRb_TRANS: Attagene TRANS-FACTORIAL HepG2 Assay for human Liver X Receptor beta (LXRb) (AID 2282981; active = hit-call score of the fitted dose curve at least 0.9, where 1 is the maximum). The note with it: HepG2 Attagene TRANS GAL4-LXRb reporter, mRNA. The gist of the method:
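Cells: HepG2, transiently transfected with GAL4-UAS reporter units plus LXRb-Gal4 fusion. Treatment: 24 h. Detection: reporter mRNA by RT-PCR, 6-FAM labelling, HpaI digestion, capillary electrophoresis.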

The target in assay [10] is Hepatocyte nuclear factor 4-alpha (Homo sapiens) (UniProt P41235). The assay can be described thus: ATG_HNF4a_TRANS: Attagene TRANS-FACTORIAL HepG2 Assay for human Hepatocyte Nuclear Factor 4 alpha (HNF4a) (AID 2282982; active = hit-call score of the fitted dose curve at least 0.9, where 1 is the maximum). Particulars: HepG2 HNF4a transactivation reporter, mRNA readout. The gist of the method:
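Transfected HepG2 reporter cells are dosed for 24 h; reporter RNA is reverse-transcribed, amplified, fluorescently labelled and HpaI-digested before CE sizing. Positive-direction fit against DMSO.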

Assay [11] in a line: ATG_M_32_TRANS: Attagene TRANS-FACTORIAL HepG2 Assay for M32 Transcription Factor (Internal Marker) (AID 2282984; active = hit-call score of the fitted dose curve at least 0.9, where 1 is the maximum;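 note: transcript level of a background control reporter unit measured by RT-PCR and capillary electrophoresis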). Particulars: HepG2 Attagene TRANS M32 internal marker reporter. The gist of the method:
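Using transiently transfected HepG2 cells exposed to test chemicals for 24 h, reporter transcripts are converted to labelled cDNA fragments and quantified by capillary electrophoresis. DMSO defines the activity baseline.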

Assay [12] has as its target Nuclear receptor subfamily 4 group A member 2 (Homo sapiens) (UniProt P43354). Put plainly: ATG_NURR1_TRANS: Attagene TRANS-FACTORIAL HepG2 Assay for human Nuclear Receptor Related Protein 1 (NURR1) (AID 2282985; active = hit-call score of the fitted dose curve at least 0.9, where 1 is the maximum). The note with it: HepG2 Attagene TRANS reporter, mRNA readout. The gist of the method: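 Cells: HepG2, transiently transfected. Exposure: 24 h. Detection: fluorescence of labelled RT-PCR products separated by capillary electrophoresis; upward fit versus DMSO.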

Assay [13] addresses Transcriptional activator Myb (Homo sapiens) (UniProt P10242). The assay can be described thus: ATG_Myb_CIS: Attagene CIS-FACTORIAL HepG2 Assay for human Myeloblastosis (Myb) Proto-Oncogene Transcription Factor (AID 2282986). The note with it: HepG2 Attagene CIS-FACTORIAL Myb reporter transcription; actives raise or lower the signal. The essentials:
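Fluorescence signals from capillary electrophoresis of RT-PCR-amplified reporter cDNA give the read-out. Cells: HepG2 transfected with multiple cis-regulated reporter units. Exposure lasts 24 hours; DMSO defines baseline for gain or loss of signal.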

Assay [14] addresses Nuclear respiratory factor 1 (Homo sapiens) (UniProt Q16656). Put plainly: ATG_NRF1_CIS: Attagene CIS-FACTORIAL HepG2 Assay for human Nuclear Respiratory Factor 1 (NRF1) Orphan Gene (AID 2282987). Particulars: HepG2 NRF1 cis-element reporter, Attagene multiplex; actives raise or lower the signal. The essentials:
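Transcriptional reporter readout, one component of a 52-endpoint multiplexed HepG2 panel. Exposure 24 h; mRNA detected via RT-PCR and fluorescent capillary electrophoresis; fitting in both directions against DMSO.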

Assay [15] in a line: ATG_TGFb_CIS: Attagene CIS-FACTORIAL HepG2 Assay for human Transforming Growth Factor (TGF) (AID 2282967). The note with it: HepG2 Attagene CIS TGFb reporter, mRNA transcription; actives raise or lower the signal. The essentials: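 HepG2 cells transiently transfected with cis-promoter-driven multiplexed reporter units; 24 h compound exposure. Reporter mRNA measured by RT-PCR, 6-FAM labeling, HpaI digestion and capillary electrophoresis; bidirectional fit versus DMSO baseline.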

The nature of assay [16]: ATG_M_06_TRANS: Attagene TRANS-FACTORIAL HepG2 Assay for M06 Transcription Factor (Internal Marker) (AID 2282983; active = hit-call score of the fitted dose curve at least 0.9, where 1 is the maximum;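 note: reporter transcript level by RT-PCR then capillary electrophoresis fluorescence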). Particulars: HepG2 Attagene TRANS M06 internal marker reporter. The essentials: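 Internal-marker background readout from a multiplexed TRANS reporter system in HepG2; 24 h dosing; mRNA induction quantified by RT-PCR plus capillary electrophoresis fluorescence; DMSO as negative control and baseline.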

For assay [17], the target named is Nuclear receptor subfamily 1 group I member 3 (Homo sapiens) (UniProt Q14994). Put plainly: ATG_CAR_TRANS: Attagene TRANS-FACTORIAL HepG2 Assay for human Constitutive Androstane Receptor (CAR) (AID 2282969; active = hit-call score of the fitted dose curve at least 0.9, where 1 is the maximum;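 note: activators raise reporter mRNA above DMSO so AC50 marks induction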). Particulars: HepG2 Attagene TRANS-FACTORIAL CAR reporter. The essentials:
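Readout is reporter mRNA induction, quantified by fluorescent primer extension and capillary electrophoresis after RT-PCR. Cells were HepG2 transiently carrying chimeric NR-Gal4 constructs with GAL4-UAS reporters, treated for 24 h; activity scored upward from DMSO.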

Assay [18] addresses Steroid hormone receptor ERR1 (Homo sapiens) (UniProt P11474). The assay can be described thus: ATG_ERRa_TRANS: Attagene TRANS-FACTORIAL HepG2 Assay for human Estrogen-Related Receptor alpha (ERRa) (AID 2282971; active = hit-call score of the fitted dose curve at least 0.9, where 1 is the maximum). The note with it: HepG2 Attagene TRANS reporter, ERRa transactivation. The gist of the method:
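Signal gain relative to DMSO for an ERRa-Gal4 chimeric receptor, read as reporter mRNA by RT-PCR/capillary electrophoresis. Human HepG2 liver cells, transient multiplex reporter transfection, 24 h chemical exposure.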

5 molecules from PubChem BioAssay (EPA / NIEHS) can be followed below.

Several values for one entry are separate records, joined by “and”; a condition that tells them apart may be missing. Equal values may be shown once. Inconclusive results are not listed. Activity calls are given as the source filed them. Rule for the calls, unless noted: active = hit-call score of the fitted dose curve at least 0.9, where 1 is the maximum; inactive = score below 0.9.

Chain of Nuclear respiratory factor 1 (Homo sapiens) (Q16656 whole entry, looked up): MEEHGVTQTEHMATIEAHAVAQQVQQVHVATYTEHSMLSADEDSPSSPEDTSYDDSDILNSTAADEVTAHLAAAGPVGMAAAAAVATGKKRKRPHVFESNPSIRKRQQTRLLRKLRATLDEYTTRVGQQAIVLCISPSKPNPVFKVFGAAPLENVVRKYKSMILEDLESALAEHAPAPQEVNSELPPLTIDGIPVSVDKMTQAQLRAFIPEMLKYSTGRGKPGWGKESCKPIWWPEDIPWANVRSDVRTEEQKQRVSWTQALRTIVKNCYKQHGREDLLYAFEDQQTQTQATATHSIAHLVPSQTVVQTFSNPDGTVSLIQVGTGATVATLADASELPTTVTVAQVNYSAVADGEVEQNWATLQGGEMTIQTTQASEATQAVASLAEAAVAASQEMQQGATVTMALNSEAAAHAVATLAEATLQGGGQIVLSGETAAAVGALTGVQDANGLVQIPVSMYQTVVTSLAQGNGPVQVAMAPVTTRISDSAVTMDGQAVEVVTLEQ
Chain of Estrogen receptor (Homo sapiens) (P03372 whole entry, looked up, the tested form may be a part): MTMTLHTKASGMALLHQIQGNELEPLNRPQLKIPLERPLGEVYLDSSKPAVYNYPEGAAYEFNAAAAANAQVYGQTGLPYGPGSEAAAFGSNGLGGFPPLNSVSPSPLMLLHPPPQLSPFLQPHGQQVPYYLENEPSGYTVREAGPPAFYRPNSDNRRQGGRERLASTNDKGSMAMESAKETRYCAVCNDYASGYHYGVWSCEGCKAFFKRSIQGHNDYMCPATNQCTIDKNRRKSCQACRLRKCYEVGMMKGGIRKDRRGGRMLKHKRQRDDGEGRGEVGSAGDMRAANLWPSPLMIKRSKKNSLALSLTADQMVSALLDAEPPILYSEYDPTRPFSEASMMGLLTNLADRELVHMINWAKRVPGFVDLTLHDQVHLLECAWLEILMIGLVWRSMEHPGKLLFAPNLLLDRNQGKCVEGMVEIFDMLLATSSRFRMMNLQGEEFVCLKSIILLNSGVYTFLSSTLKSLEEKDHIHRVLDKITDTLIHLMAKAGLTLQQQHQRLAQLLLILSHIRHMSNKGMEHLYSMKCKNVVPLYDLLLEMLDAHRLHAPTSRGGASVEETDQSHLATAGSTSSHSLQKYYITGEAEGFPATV
Chain of X-box-binding protein 1 (Homo sapiens) (P17861 whole entry, looked up): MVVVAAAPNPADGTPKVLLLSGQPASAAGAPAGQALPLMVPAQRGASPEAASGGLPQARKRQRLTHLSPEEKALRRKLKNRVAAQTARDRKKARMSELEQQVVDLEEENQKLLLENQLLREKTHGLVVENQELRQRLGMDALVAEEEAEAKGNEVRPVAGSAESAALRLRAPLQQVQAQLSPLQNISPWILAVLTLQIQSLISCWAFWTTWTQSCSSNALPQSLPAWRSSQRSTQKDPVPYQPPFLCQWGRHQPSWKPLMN
Chain of Estrogen-related receptor gamma (Homo sapiens) (P62508 whole entry, looked up, the tested form may be a part): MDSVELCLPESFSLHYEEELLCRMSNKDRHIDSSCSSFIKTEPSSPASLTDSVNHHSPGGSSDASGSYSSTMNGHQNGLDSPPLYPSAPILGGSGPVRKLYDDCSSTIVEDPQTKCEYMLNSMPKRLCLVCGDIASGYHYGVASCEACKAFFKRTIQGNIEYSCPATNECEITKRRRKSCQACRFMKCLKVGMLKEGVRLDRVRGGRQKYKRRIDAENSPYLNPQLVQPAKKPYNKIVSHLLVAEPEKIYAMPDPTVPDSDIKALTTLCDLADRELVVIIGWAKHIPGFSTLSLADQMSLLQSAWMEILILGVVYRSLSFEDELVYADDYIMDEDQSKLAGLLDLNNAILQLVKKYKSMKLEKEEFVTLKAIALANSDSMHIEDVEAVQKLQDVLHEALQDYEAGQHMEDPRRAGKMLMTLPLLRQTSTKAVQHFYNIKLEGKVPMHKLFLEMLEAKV
Chain of Nuclear receptor subfamily 4 group A member 2 (Homo sapiens) (P43354 whole entry, looked up): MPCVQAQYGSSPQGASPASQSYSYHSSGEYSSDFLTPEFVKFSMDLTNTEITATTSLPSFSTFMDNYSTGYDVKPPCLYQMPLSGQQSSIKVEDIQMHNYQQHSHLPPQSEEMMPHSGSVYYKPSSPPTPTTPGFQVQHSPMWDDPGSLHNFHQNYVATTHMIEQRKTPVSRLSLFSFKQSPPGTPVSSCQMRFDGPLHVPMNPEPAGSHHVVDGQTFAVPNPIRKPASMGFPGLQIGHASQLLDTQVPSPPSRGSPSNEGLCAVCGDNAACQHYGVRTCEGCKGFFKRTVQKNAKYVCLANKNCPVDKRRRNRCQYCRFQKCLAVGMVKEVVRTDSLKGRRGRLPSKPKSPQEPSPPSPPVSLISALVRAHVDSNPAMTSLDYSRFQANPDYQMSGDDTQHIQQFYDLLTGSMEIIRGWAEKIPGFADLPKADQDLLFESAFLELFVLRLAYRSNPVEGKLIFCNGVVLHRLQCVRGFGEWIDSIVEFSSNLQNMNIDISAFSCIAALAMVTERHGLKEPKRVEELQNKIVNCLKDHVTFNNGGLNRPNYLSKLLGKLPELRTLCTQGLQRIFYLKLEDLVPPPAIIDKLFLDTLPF
Chain of Transcriptional activator Myb (Homo sapiens) (P10242 whole entry, looked up): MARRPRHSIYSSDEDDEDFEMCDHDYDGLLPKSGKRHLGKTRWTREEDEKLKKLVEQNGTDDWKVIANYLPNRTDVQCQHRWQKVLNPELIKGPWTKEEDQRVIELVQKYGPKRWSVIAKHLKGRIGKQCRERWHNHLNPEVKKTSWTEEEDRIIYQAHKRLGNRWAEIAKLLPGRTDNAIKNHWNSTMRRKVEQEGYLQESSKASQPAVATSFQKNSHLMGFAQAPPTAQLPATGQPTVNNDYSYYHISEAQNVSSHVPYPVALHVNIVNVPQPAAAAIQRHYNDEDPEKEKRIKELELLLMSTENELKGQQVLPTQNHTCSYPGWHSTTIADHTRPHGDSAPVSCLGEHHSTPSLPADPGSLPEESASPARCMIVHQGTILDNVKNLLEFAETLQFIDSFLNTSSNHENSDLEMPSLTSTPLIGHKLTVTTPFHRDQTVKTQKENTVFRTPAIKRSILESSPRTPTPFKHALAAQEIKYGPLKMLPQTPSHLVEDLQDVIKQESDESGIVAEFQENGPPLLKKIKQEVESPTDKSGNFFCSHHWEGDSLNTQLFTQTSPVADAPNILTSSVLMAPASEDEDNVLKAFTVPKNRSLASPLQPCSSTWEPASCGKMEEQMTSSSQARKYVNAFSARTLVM
Chain of Oxysterols receptor LXR-beta (Homo sapiens) (P55055 whole entry, looked up, the tested form may be a part): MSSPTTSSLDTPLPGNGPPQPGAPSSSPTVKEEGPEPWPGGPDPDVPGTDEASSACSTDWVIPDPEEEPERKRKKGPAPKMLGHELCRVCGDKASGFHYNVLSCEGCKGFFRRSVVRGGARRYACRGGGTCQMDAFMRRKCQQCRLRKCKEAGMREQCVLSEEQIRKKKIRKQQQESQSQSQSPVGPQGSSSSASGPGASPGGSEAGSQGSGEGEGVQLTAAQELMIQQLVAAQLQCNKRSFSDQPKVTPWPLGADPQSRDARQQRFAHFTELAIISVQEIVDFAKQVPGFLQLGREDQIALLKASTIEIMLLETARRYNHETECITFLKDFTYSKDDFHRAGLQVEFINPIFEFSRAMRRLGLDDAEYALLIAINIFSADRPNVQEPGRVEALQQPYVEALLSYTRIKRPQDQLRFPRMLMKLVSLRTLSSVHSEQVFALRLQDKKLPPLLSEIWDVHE
Chain of Hepatocyte nuclear factor 4-alpha (Homo sapiens) (P41235 whole entry, looked up): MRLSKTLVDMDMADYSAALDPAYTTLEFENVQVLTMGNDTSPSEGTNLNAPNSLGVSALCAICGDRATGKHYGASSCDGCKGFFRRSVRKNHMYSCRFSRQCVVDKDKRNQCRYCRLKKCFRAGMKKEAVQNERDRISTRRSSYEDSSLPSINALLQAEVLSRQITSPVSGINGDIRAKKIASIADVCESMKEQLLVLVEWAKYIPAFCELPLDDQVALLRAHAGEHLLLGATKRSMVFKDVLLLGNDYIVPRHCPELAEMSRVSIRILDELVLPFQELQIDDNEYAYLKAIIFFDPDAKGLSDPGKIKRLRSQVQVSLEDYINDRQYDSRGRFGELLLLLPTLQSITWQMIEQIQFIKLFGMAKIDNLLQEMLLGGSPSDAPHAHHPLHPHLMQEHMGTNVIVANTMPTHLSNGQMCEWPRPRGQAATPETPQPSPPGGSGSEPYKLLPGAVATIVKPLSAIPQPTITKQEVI
Chain of Bile acid receptor (Homo sapiens) (Q96RI1 whole entry, looked up, the tested form may be a part): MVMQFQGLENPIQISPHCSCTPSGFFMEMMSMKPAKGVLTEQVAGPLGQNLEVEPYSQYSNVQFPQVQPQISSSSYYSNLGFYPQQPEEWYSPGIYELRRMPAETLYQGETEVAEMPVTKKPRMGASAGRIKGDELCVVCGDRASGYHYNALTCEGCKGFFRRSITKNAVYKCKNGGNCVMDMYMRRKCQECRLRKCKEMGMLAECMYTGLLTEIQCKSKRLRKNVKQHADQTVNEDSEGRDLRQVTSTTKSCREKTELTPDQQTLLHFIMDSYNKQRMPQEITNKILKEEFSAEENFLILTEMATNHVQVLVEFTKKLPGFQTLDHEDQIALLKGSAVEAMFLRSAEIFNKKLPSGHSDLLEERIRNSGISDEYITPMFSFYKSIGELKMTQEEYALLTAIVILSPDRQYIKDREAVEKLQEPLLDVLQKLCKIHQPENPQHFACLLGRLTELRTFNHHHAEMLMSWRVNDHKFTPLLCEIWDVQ
Chain of Nuclear receptor subfamily 1 group I member 3 (Homo sapiens) (Q14994 whole entry, looked up, the tested form may be a part): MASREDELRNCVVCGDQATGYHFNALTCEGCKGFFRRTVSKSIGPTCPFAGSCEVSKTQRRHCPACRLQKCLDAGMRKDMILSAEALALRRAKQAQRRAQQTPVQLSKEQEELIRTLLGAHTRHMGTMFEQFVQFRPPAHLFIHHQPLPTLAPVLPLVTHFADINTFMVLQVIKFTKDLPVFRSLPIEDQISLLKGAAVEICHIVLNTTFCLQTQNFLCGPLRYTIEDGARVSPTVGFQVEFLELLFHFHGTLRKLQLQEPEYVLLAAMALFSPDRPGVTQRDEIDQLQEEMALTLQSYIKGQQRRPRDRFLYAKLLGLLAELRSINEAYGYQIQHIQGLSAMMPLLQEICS

What is called AC50 is the concentration at which the activity in the assay is half-maximal. Take `NC(=O)N(O)[C@@H]1C=C[C@H](Oc2cccc(Oc3ccc(F)cc3)c2)C1`: the AC50 in [1] was 33 µM (active); in assay [3], 26 µM (active); in assay [4] it was 11.2 µM (active). Besides, the call in assay [2], in [5], in [6], in assay [7], in [8] and in assay [9] was inactive. In addition, the result in assay [10], in [11], in [12], in [13] and in assay [14] was inactive.

Consider `CCCCC(CC)COC(=O)CCCCC(=O)OCc1ccccc1` (stereo not drawn), for which the molecule was classed as inactive in assay [1], in assay [2], in [15], in assay [3], in assay [4] and in assay [5]. Moreover, the outcome in assay [9], in [16], in assay [13] and in [14] was inactive.

Turning to `CC(C)(C)c1ccc(O)c(C(C)(C)C)c1`, the outcome in assay [1], in assay [2], in [3], in [4], in assay [5] and in assay [7] was inactive. Also, the molecule was called inactive in assay [8], in assay [10], in assay [16], in assay [13] and in assay [14]. Moreover, the AC50 is 4.79 µM (active) in assay [17], 5.32 µM (active) in assay [9] and 9.6 µM (active) in assay [12].

`CC1=C(/C=C/C(C)=C/C=C/C(C)=C/C(=O)O)C(C)(C)CCC1`: the AC50 in assay [1] is 23.7 µM (active) and 102 µM (active); in assay [3], 6.62 µM (active) and 11.9 µM (active); in assay [5], 44.3 µM (active) and 8.86 µM (active); in assay [12], 57.2 nM (active) and 278 nM (active). Also, the molecule was called inactive in assay [2], in [6], in assay [9], in [16], in assay [11] and in assay [13]. Further, in assay [14], the result was inactive.

Take `COCC(C)O` (stereo not drawn): the call in [1], in assay [2], in [3], in assay [4], in assay [18] and in [5] was inactive. Further, the molecule was called inactive in [6], in [7], in assay [9], in assay [16], in [11] and in assay [12]. The molecule was classed as inactive in [13] and in [14].
